Data published in PubChem BioAssay (Tox21).
“And” between values parts separate entries of the source, which are not always exact repeats. Equal entries are not always repeated. Inconclusive results are not listed. The source made the active and inactive calls. Unless noted, calls come from the whole dose curve; as a rule, active = well fitted curve in the direction sought with a large enough effect in the repeat runs; inconclusive = weak or mixed curves; inactive = no such curve, though single readings can be large; an effect the other way counts as inactive or inconclusive.

Columns and labels:
[1] = qHTS assay to identify small molecule agonists of the peroxisome proliferator-activated receptor delta (PPARd) signaling pathway - cell viability counter screen (AID 743211); note: nearly all actives have a fitted effect of over 55% in size; note: potency is the fitted concentration of half-maximal effect
Method in brief: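 In the same wells used for beta-lactamase reporter measurement, cytotoxicity is scored by CellTiter-Glo. HEK293H PPARd-bla cells receive compound for 17 h at 37C following a 5 h settling period.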

[2] = qHTS assay to identify small molecule antagonists of the peroxisome proliferator-activated receptor delta (PPARd) signaling pathway - cell viability counter screen (AID 743213); note: nearly all actives have a fitted effect of over 50% in size
Method in brief: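 HEK293H PPARd UAS-bla cells, 5 h pre-incubation, compound + L165041 300 nM final, 17 h 37 C; B/G FRET substrate 2 h RT; then CellTiter-Glo 30 min RT, luminescence.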

[3] = qHTS assay to identify small molecule agonists of the farnesoid-X-receptor (FXR) signaling pathway - cell viability counter screen (AID 743218); note: nearly all actives have a fitted effect of over 45% in size; note: potency is the fitted concentration of half-maximal effect
Method in brief: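 Cytotoxicity counter-screen run in parallel, same wells: FXR-UAS-bla HEK 293T cells dosed 16 h at 37 C, viability read by CellTiter-Glo luminescence after 30 min at room temperature.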

[4] = qHTS assay to identify small molecule antagonists of the farnesoid-X-receptor (FXR) signaling pathway - cell viability counter screen (AID 743221; active = well fitted cell-killing curve with a large enough effect in the repeat runs, not every such curve was filed as active; note: nearly all actives have a fitted effect of over 50% in size)
Method in brief: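 Here viability was scored by luminescence after CellTiter-Glo addition to wells already read for beta-lactamase. Prior treatment: compound plus CDCA (50 uM final), 16 h, 37 C, HEK 293T FXR-bla cells.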

[5] = biological target: Vitamin D3 receptor (Homo sapiens) (UniProt P11473); assay: qHTS assay to identify small molecule agonists of the vitamin D receptor (VDR) signaling pathway (AID 743222; calls by dose curve)
Sequence of Vitamin D3 receptor (Homo sapiens) (P11473 whole entry, looked up): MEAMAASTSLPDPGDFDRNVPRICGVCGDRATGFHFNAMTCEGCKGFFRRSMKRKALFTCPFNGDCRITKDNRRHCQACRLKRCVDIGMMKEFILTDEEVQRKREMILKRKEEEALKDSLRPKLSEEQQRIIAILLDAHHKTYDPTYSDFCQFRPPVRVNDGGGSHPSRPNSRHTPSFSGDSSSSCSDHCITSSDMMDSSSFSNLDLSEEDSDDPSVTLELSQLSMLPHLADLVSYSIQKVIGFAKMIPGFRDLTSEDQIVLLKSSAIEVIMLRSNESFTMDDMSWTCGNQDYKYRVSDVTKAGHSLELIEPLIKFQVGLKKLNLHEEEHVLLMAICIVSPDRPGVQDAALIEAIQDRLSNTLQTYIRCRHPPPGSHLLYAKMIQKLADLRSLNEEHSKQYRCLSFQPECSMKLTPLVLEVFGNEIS
Method in brief: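 Quantitative HTS agonist-mode screen: compounds in DMSO were pin-transferred onto VDR-bla cells and incubated 16 h at 37C, 5% CO2. Reporter activity was detected with LiveBLAzer B/G FRET substrate after 2 h at room temperature.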

[6] = biological target: Vitamin D3 receptor (Homo sapiens) (UniProt P11473); assay: qHTS assay to identify small molecule antagonists of the vitamin D receptor (VDR) signaling pathway (AID 743223; active = well fitted inhibition curve with a large enough effect in the signal ratio in the repeat runs, not every such curve was filed as active; the % refers to the signal ratio)
Method in brief: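 Inhibition of agonist-driven VDR signalling is scored in VDR-bla cells: 3 nM final 1alpha,25-dihydroxyvitamin D3 plus compound, 16 h at 37C, then beta-lactamase detection by FRET substrate fluorescence after 2 h.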

[7] = biological target: Bile acid receptor (Homo sapiens) (UniProt Q96RI1); assay: qHTS assay to identify small molecule antagonists of the farnesoid-X-receptor (FXR) signaling pathway (AID 743217; active = well fitted inhibition curve with a large enough effect in the signal ratio in the repeat runs, not every such curve was filed as active; the % refers to the signal ratio)
Sequence of Bile acid receptor (Homo sapiens) (Q96RI1 whole entry, looked up): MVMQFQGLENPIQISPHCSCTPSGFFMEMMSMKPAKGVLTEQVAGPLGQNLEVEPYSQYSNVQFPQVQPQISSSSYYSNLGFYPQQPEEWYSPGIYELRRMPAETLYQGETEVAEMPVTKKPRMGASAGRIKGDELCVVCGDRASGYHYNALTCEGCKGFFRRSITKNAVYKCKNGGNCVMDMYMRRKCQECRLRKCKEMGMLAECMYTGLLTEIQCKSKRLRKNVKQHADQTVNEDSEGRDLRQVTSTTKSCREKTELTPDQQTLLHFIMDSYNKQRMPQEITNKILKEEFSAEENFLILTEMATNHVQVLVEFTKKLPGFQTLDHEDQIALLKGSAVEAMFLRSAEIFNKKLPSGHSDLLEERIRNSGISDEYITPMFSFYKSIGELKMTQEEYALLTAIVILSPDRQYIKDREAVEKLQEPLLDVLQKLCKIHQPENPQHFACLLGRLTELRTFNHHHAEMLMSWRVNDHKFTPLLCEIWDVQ
Method in brief: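 Antagonist mode against 50 uM (final) chenodeoxycholic acid stimulation in FXR-bla HEK 293T cells, 16 h at 37 °C. Inhibition detected as reduced beta-lactamase activity via LiveBLAzer B/G FRET fluorescence after 2 h at room temperature.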

[8] = biological target: Bile acid receptor (Homo sapiens) (UniProt Q96RI1); assay: qHTS assay to identify small molecule agonists of the farnesoid-X-receptor (FXR) signaling pathway (AID 743220; active = well fitted activation curve with a large enough effect in the signal ratio in the repeat runs, not every such curve was filed as active; the % refers to the signal ratio)
Method in brief: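 Beta-lactamase reporter under UAS control in GeneBLAzer FXR HEK 293T cells (5000/well) measured with LiveBLAzer FRET substrate after 2 h at room temperature. Compound exposure lasted 16 h at 37C.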

[9] = biological target: Peroxisome proliferator-activated receptor delta (Homo sapiens) (UniProt Q03181); assay: qHTS assay to identify small molecule agonists of the peroxisome proliferator-activated receptor delta (PPARd) signaling pathway (AID 743212; calls by dose curve)
Sequence of Peroxisome proliferator-activated receptor delta (Homo sapiens) (Q03181 whole entry, looked up): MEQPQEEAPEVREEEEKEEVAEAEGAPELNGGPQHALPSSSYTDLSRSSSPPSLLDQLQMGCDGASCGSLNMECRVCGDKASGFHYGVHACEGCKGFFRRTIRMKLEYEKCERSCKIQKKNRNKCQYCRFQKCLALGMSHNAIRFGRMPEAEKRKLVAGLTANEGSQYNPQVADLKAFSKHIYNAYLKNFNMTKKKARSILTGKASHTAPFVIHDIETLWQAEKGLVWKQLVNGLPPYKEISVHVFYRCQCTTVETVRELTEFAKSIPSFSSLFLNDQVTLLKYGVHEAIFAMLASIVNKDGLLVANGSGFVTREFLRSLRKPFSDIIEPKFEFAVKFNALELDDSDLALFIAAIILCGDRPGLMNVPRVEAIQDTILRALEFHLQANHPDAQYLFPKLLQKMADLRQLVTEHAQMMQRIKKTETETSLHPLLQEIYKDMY
Method in brief: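 GeneBLAzer PPARd UAS-bla HEK293H cells (beta-lactamase reporter under UAS control), plated and rested 5 h at 37 C, then exposed to compounds in DMSO at 37 C; LiveBLAzer B/G FRET substrate added, 2 h room temperature, fluorescence read.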

[10] = biological target: Peroxisome proliferator-activated receptor delta (Homo sapiens) (UniProt Q03181); assay: qHTS assay to identify small molecule antagonists of the peroxisome proliferator-activated receptor delta (PPARd) signaling pathway (AID 743215; active = well fitted inhibition curve with a large enough effect in the signal ratio in the repeat runs, not every such curve was filed as active; the % refers to the signal ratio;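 note: cells stimulated with agonist L165041 at 300 nM final during compound exposure; series mostly up to about 62 µM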)
Method in brief: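 Inhibition of L165041-driven (300 nM final) PPARd signaling is scored in HEK293H UAS-bla cells. Exposure lasts 17 h at 37 C; beta-lactamase activity is then read by FRET substrate fluorescence after 2 h at room temperature.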

Measured: Potency

Cc1ccc(Cl)cc1Cl
inactive: [1] | [2] | [3] | [4] | [5] | [6]

N[C@H]1CN(c2c(F)cc3c(=O)c(C(=O)O)cn(C4C[C@H]4F)c3c2Cl)CC12CC2 (stereo partly specified)
inactive: [1] | [3] | [5]

O=C1OC(=O)C2CCCCC12 (stereo unspecified)
inactive: [1] | [3] | [4] | [5] | [6]

O=C(O)CCCl
inactive: [1] | [3] | [4] | [5]

c1ccc(CC2=NCCN2)cc1
inactive: [1] | [7] | [8] | [4]

CCN1CCC[C@H]1CNC(=O)c1cc(S(N)(=O)=O)ccc1OC
inactive: [1] | [2] | [3] | [4] | [5] | [6]

C[C@H]1C[C@@H](O)CC(C)(C)C1
not listed: [1]
inactive: all other assays above

CCN(Cc1ccncc1)C(=O)C(CO)c1ccccc1 (stereo unspecified)
inactive: [1] | [2] | [3] | [4] | [5] | [6]

Cc1nc2c([nH]1)c(=O)n(C)c(=O)n2Cc1ccco1
not listed: [2] | [9] | [10]
inactive: all other assays above

CN(C)CCCNCCCN(C)C
inactive: [1] | [2] | [3] | [4] | [5] | [6]

CN(C)CCCN1c2ccccc2CCc2ccc(Cl)cc21
inactive: [5]
active: [1] 38.9 µM and 29.8 µM | [3] 24.5 µM

C=C(C)C(=O)OCCCCCCCC(C)C
inactive: [1] | [3] | [4] | [5] | [6]

Oc1ccc(C2CNCCc3c2cc(O)c(O)c3Cl)cc1 (stereo unspecified)
inactive: [1] | [2] | [3] | [4] | [5] | [6]

CCOC(=O)CC(C)=O
inactive: [1] | [2] | [3] | [5]

CCCCC/C=C\CCC=O
inactive: [1] | [3] | [4] | [5] | [6]

O=C(O)CCCc1ccccc1
inactive: [1] | [2] | [3] | [4] | [5] | [6]

COc1ccc2c(c1)c(CC(=O)OCC(=O)O)c(C)n2C(=O)c1ccc(Cl)cc1
inactive: [1] | [2] | [3] | [4] | [5]

COc1nc(N)nc2c1ncn2[C@@H]1O[C@H](CO)[C@@H](O)[C@@H]1O
inactive: [1] | [3] | [4] | [5] | [6]

c1ccc([C@H]2CN3CCSC3=N2)cc1
inactive: [9] | [2] | [10] | [3] | [4] | [5]

CCCCOCCOCCOCc1cc2c(cc1CCC)OCO2
inactive: [2] | [7] | [3] | [8] | [4]

Cc1cc(O)cc2c1O[C@](C)(CCC[C@H](C)CCC[C@H](C)CCCC(C)C)CC2
inactive: [7] | [3] | [8] | [4] | [5] | [6]

NCCc1cnc[nH]1
inactive: [1] | [2] | [3] | [4]

CN1C(=O)N(C)C(O)C1O (stereo unspecified)
inactive: [9] | [2] | [10] | [3] | [5] | [6]

CC(C)=CCCC(C)CC(=O)O (stereo unspecified)
not listed: [1] | [7] | [8]
inactive: all other assays above

Cc1ccc(=O)n(-c2ccccc2)c1
inactive: [1] | [3] | [4] | [5] | [6]

C=CCCCCCCCCC=O
inactive: [2] | [10] | [3] | [6]

O=C(CCCN1CCC(O)(c2cccc(C(F)(F)F)c2)CC1)c1ccc(F)cc1
not listed: [1] | [2] | [4]
inactive: all other assays above

Brc1c(NC2=NCCN2)ccc2nccnc12
inactive: [1] | [2] | [3] | [4] | [5] | [6]

CC(C)CCCC(C)N (stereo unspecified)
inactive: [1] | [3] | [4] | [5] | [6]

NS(=O)(=O)c1ccccc1Cl
inactive: [9] | [2] | [10] | [4] | [5]
